Test results reported in PubChem BioAssay AID1981 (Southern Research Specialized Biocontainment Screening …, 2009).
The whole screen tested about 2,200 compounds, of which about 480 (22%) were called active. The list is a sample of the results. Results with a measured potency or affinity are listed apart. Values without a mark were called inactive. The rule behind the calls is not given here.

Experiment: S. Typhimurium GFP fluorescence modified counterscreen for PhoP regulon inhibitor project dose response (AID 1981);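 note: 0% = induced DMSO wells and 100% = uninduced wells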
Conditions: 4 h; series mostly up to 150 µM; inhibition: at the top concentration

Compared with CN1C(=S)N(c2ccccc2)C(=O)/C1=C/c1ccco1, CC(C)(C)c1nn(-c2ccccc2)c2[nH]c(=O)c(CNCc3ccco3)cc12 is lower in “inhibition” value: -3.89% for the first, -4.67% for the second.

Compared with Cc1ccc(C(=O)Nc2ccccc2C(N)=O)o1, NC(=O)c1ccccc1NC(=O)/C=C/C(=O)O is lower in “inhibition” value: 2.22% for the first, -6.39% for the second.

Compared with COc1cccc(-n2c(SCc3cc(=O)oc4cc(O)c(O)cc34)nc3ccccc3c2=O)c1, COc1ccc(Nc2nc(-c3cccc([N+](=O)[O-])c3)nc3ccccc23)cc1 is lower in “inhibition” value: 24.6% for the first, -16% for the second.

First: Cc1cccc(-n2c(N)cc(=O)[nH]c2=S)c1
Second: Cc1cccc(-n2c(N)cc(=O)[nH]c2=S)c1C
The “inhibition” value of the first is higher: 36.5% for the first, 35.5% for the second.

First: C/C(=N\NC(=O)c1ccccc1)c1ccc2c(c1)OCO2
Second: Cc1ccc(C(=O)Nc2ccc3c(c2)OCO3)o1
The “inhibition” value of the first is lower: -1.5% for the first, 10.9% for the second.

Going from CCOc1ccccc1NS(=O)(=O)c1ccc(Br)s1 to COC(=O)COc1ccc(S(=O)(=O)Nc2ccccc2SC)cc1, the “inhibition” value falls from -5.39% to -20.6%.

Going from O=C(COc1ccc(Br)cc1Cl)NC(=O)NCc1ccccc1 to CSc1cccc(NC(=O)COc2cccc3ccccc23)c1, the “inhibition” value rises from -14.2% to 26.1%.

Going from CC(C)NCCCOc1ccc(Cl)cc1Br to Clc1ccc(OCCCn2ccnc2)c(Br)c1, the “inhibition” value falls from 12% to 7.23%.

Going from Clc1ccc(Nc2ccc(NCc3ccccc3)nn2)cc1 to Clc1ccc(Nc2ncnc3c2cnn3-c2ccccc2)cc1, the “inhibition” value falls from 8.59% to -9.26%.

Going from CCCCNCCCOc1cccc(Cl)c1Cl to CCCCCNS(=O)(=O)c1cc(C)ccc1OC, the “inhibition” value falls from 3.42% to 2.03%.

Going from Clc1cc(Br)ccc1OCCn1ccnc1 to O=C(Oc1c(Br)cc([N+](=O)[O-])cc1Br)c1cccnc1, the “inhibition” value rises from 9.91% to 29.2%.

Compared with O=C1Nc2ccccc2C(O)(C(=O)N2CCCCC2)N1c1ccccc1 (stereo not given), O=C(C1CCN(C2CC(=O)N(Cc3ccccc3)C2=O)CC1)N1CCCCCC1 (stereo not given) is lower in “inhibition” value: 0.43% for the first, -1.1% for the second.

Compared with Cc1cc(C2=NNC(=NC3CC3)SC2)c(C)n1Cc1ccco1, Cc1c(C)n(Cc2ccccc2)c2ncnc(N)c12 is higher in “inhibition” value: -6.12% for the first, -0.12% for the second.

Compared with Cc1cccc(OCCCSc2nc3ccc(C)cc3[nH]2)c1, Cn1c(COc2ccccc2)nnc1SCc1nc2ccccc2[nH]1 is lower in “inhibition” value: 8.72% for the first, -28.7% for the second.

First: C=C(C)Cn1c(CCn2c3ccccc3c3ccccc32)n[nH]c1=S
Second: N=c1n(CCO)c2ccccc2n1Cc1ccc(Cl)cc1
The “inhibition” value of the first is lower: -5.59% for the first, 8.73% for the second.

First: N#C/C(=C\c1c(Cl)cccc1Cl)c1nc2ccccc2[nH]1
Second: COc1cccc(C2Nc3ccccc3C(=O)N2O)c1O (stereo not given)
The “inhibition” value of the first is lower: 0.17% for the first, 20.4% for the second.

First: COCc1cc(C)nc(N2CCc3ccccc32)c1C#N
Second: Cc1ccc(NC(=O)CCN2CCc3ccccc3C2)cc1
The “inhibition” value of the first is lower: -15% for the first, 8.78% for the second.

Compared with CCOc1ccc2nc(COC(=O)c3ccco3)c(C(C)=O)[n+]([O-])c2c1, CCOC(=O)C1=C(C)NC(=S)NC1c1ccc(OC(=O)c2ccco2)cc1 (stereo not given) is lower in “inhibition” value: 5.1% for the first, -2.14% for the second.

First: Cc1ccc(C[n+]2cc(-c3ccc(Cl)cc3)n3c2CCC3)cc1
Second: N=c1n(Cc2ccc(Cl)cc2)c2ccccc2n1CC(O)c1ccco1 (stereo not given)
The “inhibition” value of the first is lower: 0.58% for the first, 2.34% for the second.

Going from CCOC(=S)SCC(=O)Nc1nc(-c2ccccc2)cs1 to CN(C)CC(=O)Nc1nc(-c2ccccc2)cs1, the “inhibition” value rises from -12.2% to 2.72%.

Going from COc1ccc2cc(C)c3nnc(SCC(=O)Nc4nc(-c5ccccc5)cs4)n3c2c1 to COc1ccc(-c2csc(NC(=O)C3CCCO3)n2)cc1 (stereo not given), the “inhibition” value rises from -5.19% to -2.8%.

Compared with CCCCCOC(=O)C1=C(C)Nc2nnnn2C1c1ccc(OC)c(OC)c1OC (stereo not given), CCCCCCCCOC(=O)C1=C(C)Nc2nnnn2C1c1cccs1 (stereo not given) is lower in “inhibition” value: -12.6% for the first, -13% for the second.

Compared with Cc1ccc(Nc2nc(CSc3nnc(-c4ccc(F)cc4)n3C)cs2)cc1, Cc1cccn2cc(CSc3nnc(Nc4ccc(C(C)C)cc4)s3)nc12 is lower in “inhibition” value: 12.9% for the first, -0.41% for the second.

Going from COc1ccc(OC)c(NC(=S)NCCCN2CCOCC2)c1 to COc1ccccc1NC(=S)NNC(=O)c1c(Cl)c(C)nn1C, the “inhibition” value rises from -26.3% to -16.2%.

Compared with C=CCN(CC=C)Cc1c[nH]c2ccccc12, CCN(CC)Cc1c[nH]c2c(C(=O)OC)cccc12 is lower in “inhibition” value: -6.22% for the first, -10.6% for the second.

Compared with Cc1cc(C)[n+](C2C3CC4CC(C3)CC2C4)o1 (stereo not given), COc1ccc(NC2=NC(=S)N(c3cccc(C)c3)C23CCCCC3)cc1 is higher in “inhibition” value: -3.92% for the first, -1.25% for the second.

First: CCOC(=O)c1c(N)ssc1=S
Second: CCOC(=O)c1cc2ccc(OC)c(OC)c2c(=O)s1
The “inhibition” value of the first is higher: -4.32% for the first, -12.9% for the second.

First: CCOC(=O)c1ccc2c(c1)C(=O)N(C1CCCCC1)C2=O
Second: O=C(OCCN1C(=O)c2ccccc2C1=O)c1ccc(S(=O)(=O)N2CCCCCC2)cc1
The “inhibition” value of the first is higher: -0.64% for the first, -5.15% for the second.

Going from O=C1c2ccccc2NC(c2ccc(-c3cccc(Cl)c3)o2)N1O (stereo not given) to Cc1cc(NC(=O)c2ccccc2-c2ccccc2)ccc1Br, the “inhibition” value falls from 39.3% to 3.71%.

Going from Cc1ccc([N+](=O)[O-])cc1NC(=O)CN(C(=O)c1ccc(Cl)cc1)C1CCCCC1 to CCCNC(=O)CN(C1CCCCC1)S(C)(=O)=O, the “inhibition” value falls from 3.93% to -3.08%.

Going from CN1c2ccccc2C(=O)NC1c1ccc([N+](=O)[O-])s1 (stereo not given) to Cc1ccc(C(C)C)cc1C(=O)CC1(O)C(=O)N(C)c2ccccc21 (stereo not given), the “inhibition” value falls from -1.37% to -7.31%.

Going from N#Cc1c(N)n[nH]c1-c1cc2c([nH]1)CCCC2 to COc1ccc(NC2=NC3(CCCCC3)N=C(N)N2)cc1, the “inhibition” value falls from 4.52% to -11.8%.

Going from O=C(NCc1ccco1)c1c2c(nc3ccccc13)CCC2 to COc1ccccc1Nc1nc(NCc2ccco2)c2ccccc2n1, the “inhibition” value rises from -6.14% to 12.3%.

First: Cc1[nH]c2ccccc2c1C(=O)CN1CCSCC1
Second: CC1CCC(NC(=O)C2c3ccccc3C(=O)N2Cc2cccs2)CC1 (stereo not given)
The “inhibition” value of the first is lower: -4.49% for the first, 3.27% for the second.

First: c1ccc(C2CNCc3c2ccc2ccccc32)cc1 (stereo not given)
Second: O=C(NC(c1ccc(Cl)cc1)c1c(O)ccc2ccccc12)c1ccccc1 (stereo not given)
The “inhibition” value of the first is higher: 12.6% for the first, -19% for the second.

Compared with CCOc1ccc(CSC(CC(=O)O)C(=O)O)cc1 (stereo not given), CCOC(=O)c1cc2sc(C)cc2n1CC(=O)NCc1ccc(F)cc1 is higher in “inhibition” value: 0.82% for the first, 1.75% for the second.

Compared with O=C(CCN1C(=O)c2ccccc2S1(=O)=O)Nc1ccc2c(c1)OCCO2, O=C(CCCN1C(=O)CCC1=O)Nc1ccc2c(c1)OCCO2 is lower in “inhibition” value: 1.94% for the first, -21.9% for the second.

Going from COc1cccc(NC(=O)CNC(=O)c2cccs2)c1 to O=C(CNc1ccccc1)Nc1ccc(F)cc1, the “inhibition” value rises from -4.85% to 14.3%.

Compared with Cc1ccccc1Cn1nc(C)c(NC(=O)c2noc3c2CCc2ccccc2-3)c1C, Cc1nc(SCC(=O)NC(C)c2ccccc2)c2oc3ccccc3c2n1 (stereo not given) is higher in “inhibition” value: -13.4% for the first, -4.01% for the second.

First: O=C1C(c2ccc(F)cc2)N(Cc2ccc3c(c2)OCO3)C(=O)CN1C1CCCCCC1 (stereo not given)
Second: CCc1nn2cc(C(=O)c3cc(Cl)ccc3O)cnc2c1-c1ccc(F)cc1
The “inhibition” value of the first is lower: -19.2% for the first, 3.07% for the second.

Going from CCOC(=O)c1c(C)[nH]c(C)c1C(=O)CSc1ncccn1 to C=CCn1c(C)cc(C(=O)CSc2nc(N)cc(N)n2)c1C, the “inhibition” value rises from -9.71% to 25.2%.

Going from CC1CCN(C(=O)c2ccc3c(c2NCCO)C(=O)c2ccccc2C3=O)CC1 to O=C(CCc1ccccc1)Nc1nc2ccc(S(=O)(=O)N3CCOCC3)cc2s1, the “inhibition” value rises from 4.02% to 30%.

Going from CSc1nsc(SCC(=O)Nc2ccc(C(C)=O)cc2)n1 to Cc1cc(C)c2c(=O)[nH]c(SCC(=O)Nc3ccc(N(C)C)cc3)nc2n1, the “inhibition” value rises from -16.7% to 22.4%.

First: CN(C(=O)/C=C/c1ccccc1)C1CCS(=O)(=O)C1 (stereo not given)
Second: O=C(/C=C/c1ccccc1)N1CCN(c2c(Cl)cccc2[N+](=O)[O-])CC1
The “inhibition” value of the first is higher: -5.09% for the first, -10.6% for the second.

Compared with Cc1cc(C)nc(N(C#N)C(C)C(=O)N(C)C)n1 (stereo not given), CCN(C(C)=O)c1nc(CSc2nnc(NC(C)C)s2)cs1 is higher in “inhibition” value: -16% for the first, 2.43% for the second.

Going from O=c1[nH]c(CN2CC=C(c3ccccc3)CC2)nc2cc(C(F)(F)F)ccc12 to Cc1cccc(NC(=O)c2ccc(Cn3cc(C(F)(F)F)ccc3=O)cc2)c1, the “inhibition” value falls from 3.42% to -3.63%.

Compared with BrC(=C\c1ccccc1)/C=N/N1CCN(c2ccccn2)CC1, CCCS(=O)(=O)N1CCCC(C(=O)N2CCN(c3ccccn3)CC2)C1 (stereo not given) is higher in “inhibition” value: -4.11% for the first, 6.36% for the second.

Going from C/C(CC(=O)Nc1ccc(Cl)c(C(F)(F)F)c1)=N\NC(=O)c1cccc(O)c1 to O=C(O)/C=C/C(=O)Nc1cccc(C(F)(F)F)c1, the “inhibition” value falls from 8.6% to -8.86%.

Going from C#CCN1C(=O)C(O)(CC(=O)c2ccc(OC)c(OC)c2)c2ccccc21 (stereo not given) to COc1ccc(OC)c(NC(=O)c2ccccc2NS(=O)(=O)c2cccc3cccnc23)c1, the “inhibition” value rises from -14.4% to 6.2%.

First: COc1ccc(Oc2ccccc2/C=N/O)cc1
Second: COc1ccc(C2=Nc3nc(-c4ccccc4)cn3C(c3ccc(OC)cc3)C2)cc1 (stereo not given)
The “inhibition” value of the first is lower: 2.01% for the first, 17.6% for the second.

Compared with CCNC(=S)NNC(=O)c1ccc(OC(F)F)cc1, COC(=O)c1ccc(COC(=O)c2ccccn2)cc1 is higher in “inhibition” value: -6.15% for the first, 0.02% for the second.

First: CC(C)NC(=O)CSc1nc(N)c(NC(=O)c2ccccc2F)c(=O)[nH]1
Second: O=C(Nc1ccc(F)cc1)c1ccccc1F
The “inhibition” value of the first is lower: -13.4% for the first, -9.79% for the second.

Compared with CN(C)CC(C(=O)c1ccccc1)c1ccccc1 (stereo not given), O=P(Cc1cc[n+]([O-])cc1)(c1ccccc1)c1ccccc1 is lower in “inhibition” value: 23.2% for the first, -15.7% for the second.

First: Cc1ccc(C(=O)NCc2ccc(Cl)cc2)o1
Second: CC(Oc1ccc(Cl)cc1)c1ccnn1S(=O)(=O)c1ccccc1 (stereo not given)
The “inhibition” value of the first is higher: 2.23% for the first, -5.43% for the second.

First: Cc1ccc2cccnc2c1NC(=S)NC(=O)c1ccccc1
Second: N/C(=N\OC(=O)N1c2ccccc2Sc2ccccc21)c1ccccc1
The “inhibition” value of the first is higher: 24.2% for the first, 20.9% for the second.

First: CCCCCn1c(C(C)NC(=O)CCC)nc2ccccc21 (stereo not given)
Second: O=C(CSc1ncn[nH]1)Nc1cccc2ccccc12
The “inhibition” value of the first is higher: -0.25% for the first, -11.3% for the second.

First: CCCN(CCC)CCCNS(=O)(=O)c1ccc2c(c1)oc(=O)n2C
Second: CCCCC(=O)NCCNC(=O)c1cc(OCC(F)(F)F)ccc1OCC(F)(F)F
The “inhibition” value of the first is higher: -2.37% for the first, -9.07% for the second.

Compared with Cc1ccc(C)c(/C=C/C(=O)c2ccccc(=O)c2O)c1, O=S(=O)(Nc1ccc(N=Nc2ccc(O)c3ccccc23)cc1)c1ccccc1 is lower in “inhibition” value: 38.6% for the first, 23.8% for the second.

Going from Cn1ncc(Br)c1C(=O)NCc1cccs1 to CCn1ncc(/C=C/C(=O)NCc2cn(C)nc2C)c1C, the “inhibition” value rises from -18.8% to -3.98%.

First: O=C(CSc1nnc(-c2ccc(Br)cc2)o1)Nc1cccc2ccccc12
Second: COc1ccc(-c2cn[nH]c2-c2ccc(OCc3ccc([N+](=O)[O-])cc3)cc2O)cc1
The “inhibition” value of the first is lower: -0.45% for the first, 15.1% for the second.
